Data taken from PubChem BioAssay AID1159580 (chemical genetic matrix, 2015).
Where “and” joins values, the source holds several entries; their conditions need not be identical. Equal entries are not always repeated. Among all 5,500 compounds or so, about 2,000 (36%) were called active. About 18% were inconclusive and are not listed. Rule as the data show it: active = normalized growth mostly below about 0.91 (no sharp cut-off); inconclusive = no clear call, values can overlap the other calls; inactive = mostly above about 0.92. The list shows a part of the results.

Assay: chemical genetic growth profiling, strain panel (AID 1159580);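 also: tested at 20 µM; growth read once vehicle control cultures reached saturation at 30 °C; 1 = growth at the plate median or of vehicle wells; lower values mean less growth of the strain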
Details: S. cerevisiae deletion strains, growth OD

Measured: normalized growth

CC1=C(/C=C/C(C)=C/C=C/C(C)=C/CO)C(C)(C)CCC1
inactive: locus YAL013W, strain DEP1, hits give low values 1 | locus YAL021C, strain ccr4, hits give low values 1.05 | locus YAL026C, strain drs2, hits give low values 1.03 | locus YAL030W, strain snc1, hits give low values 0.995 | locus YBL061C, strain skt5, hits give low values 1.02 | locus YBR009C, strain hhf1, hits give low values 0.961 | locus YBR021W, strain FUR4, hits give low values 1.01 | locus YBR023C, strain chs3, hits give low values 1.01 | locus YBR171W, strain sec66, hits give low values 1.01 | locus YBR229C, strain ROT2, hits give low values 0.969 | locus YBR231C, strain swc5, hits give low values 0.983 | locus YBR279W, strain paf1, hits give low values 1 | locus YCL011C, strain gbp2, hits give low values 1.04 | locus YCL016C, strain dcc1, hits give low values 1.04 | locus YCL029C, strain bik1, hits give low values 1 | locus YCL061C, strain MRC1, hits give low values 1.01 | locus YCL069W, strain vba3, hits give low values 1.01 | locus YCR088W, strain abp1, hits give low values 1.03 | locus YDL005C, strain med2, hits give low values 1.02 | locus YDL035C, strain GPR1, hits give low values 0.982 | locus YDL040C, strain nat1, hits give low values 0.998 | locus YDL074C, strain BRE1, hits give low values 0.938 | locus YDL101C, strain DUN1, hits give low values 0.977 | locus YDL134C, strain PPH21, hits give low values 1.02 | locus YDL185W, strain tfp1, hits give low values 0.997 | locus YDL192W, strain arf1, hits give low values 1 | locus YDR001C, strain nth1, hits give low values 1.01 | locus YDR069C, strain doa4, hits give low values 1.04 | locus YDR101C, strain arx1, hits give low values 0.993 | locus YDR137W, strain rgp1, hits give low values 1.03 | locus YDR150W, strain NUM1, hits give low values 1 | locus YDR159W, strain sac3, hits give low values 0.968 | locus YDR162C, strain NBP2, hits give low values 0.993 | locus YDR195W, strain ref2 0.988 | locus YDR297W, strain sur2, hits give low values 1 | locus YDR318W, strain mcm21, hits give low values 1 | locus YDR334W, strain swr1, hits give low values 1.02 | locus YDR335W, strain msn5, hits give low values 1.02 | locus YDR388W, hits give low values 1 | locus YDR392W, strain spt3, hits give low values 0.965 | locus YDR502C, strain sam2, hits give low values 1 | locus YEL003W, strain gim4, hits give low values 1 | locus YEL037C, strain rad23, hits give low values 1 | locus YEL061C, strain CIN8 (second series), hits give low values 1.01 | locus YEL061C, strain CIN8, hits give low values 0.992 | locus YER015W, strain faa2, hits give low values 1.01 | locus YER016W, strain bim1, hits give low values 1.06 | locus YER110C, hits give low values 0.999 | locus YER111C, strain swi4, hits give low values 1 | locus YER155C, strain BEM2 (second series), hits give low values 1.07 | locus YER155C, strain BEM2, hits give low values 1.01 | locus YER167W, strain BCK2, hits give low values 1 | locus YFR010W, strain ubp6, hits give low values 0.988 | locus YGL078C, strain dbp3, hits give low values 1.01 | locus YGL086W, strain mad1, hits give low values 0.983 | locus YGL167C, strain pmr1, hits give low values 1.01 | locus YGL173C, strain kem1, hits give low values 0.971 | locus YGL227W, strain vid30, hits give low values 1 | locus YGL240W, strain doc1, hits give low values 1.01 | locus YGL248W, strain PDE1, hits give low values 0.965 | locus YGL253W, strain hxk2, hits give low values 0.993 | locus YGR078C, strain PAC10, hits give low values 0.967 | locus YGR135W, strain pre9, hits give low values 1 | locus YGR252W, strain gcn5, hits give low values 0.985 | locus YHR013C, strain ard1, hits give low values 1.04 | locus YHR027C, strain rpn1, hits give low values 1.01 | locus YHR030C, strain SLT2, hits give low values 1.01 and 0.999 | locus YHR079C, strain IRE1 (second series), hits give low values 1.01 | locus YHR079C, strain IRE1, hits give low values 1.04 | locus YHR094C, strain hxt1, hits give low values 1.01 | locus YHR129C, strain ARP1, hits give low values 1.01 | locus YHR142W, strain chs7, hits give low values 1 | locus YHR200W, strain rpn10, hits give low values 1 | locus YIL066C, strain RNR3, hits give low values 0.964 | locus YIL073C, strain SPO22, hits give low values 1.01 | locus YIL125W, strain kgd1, hits give low values 0.995 | locus YIR030C, strain dcg1, hits give low values 0.998 | locus YJL092W, strain hpr5, hits give low values 1 | locus YJL095W, strain BCK1 (second series), hits give low values 1 | locus YJL095W, strain BCK1, hits give low values 0.924 and 1.01 | locus YJL115W, strain asf1, hits give low values 1.01 | locus YJL129C, strain trk1, hits give low values 0.985 | locus YJL134W, strain LCB3, hits give low values 1.01 | locus YJL154C, strain vps35, hits give low values 1.02 | locus YJL164C, strain tpk1, hits give low values 0.993 | locus YJL166W, strain qcr8, hits give low values 0.967 | locus YJL168C, strain set2, hits give low values 0.997 | locus YJL187C, strain SWE1 (second series), hits give low values 0.96
